The values below come from PubChem BioAssay (NCATS).

SMILES strings stand for the structures. Records with an inconclusive call do not appear. The source made the active and inactive calls. Calls follow the shape of the dose curve; as a rule, active = well fitted inhibition curve with a large enough effect; inconclusive = small, poorly fitted or top-dose-only effect; inactive = flat fitted curve, though single readings scatter.

The experiment relates to CRL-7250. Briefly: qHTS assay to identify novel small-molecules to repurpose for Merkel cell carcinoma treatment (AID 1296009). Also: nearly all actives have a fitted effect of over 60% in size. The note with it: MCC and control cell lines, CellTiter-Glo viability, 72 h; at 44.8 µM (top of the series) unless noted. Summed up:
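CellTiter-Glo luminescence after 72 hr compound exposure at 37 degree celsius gave cell viability. Libraries NPC and MIPE were run as 8- and 11-point dose responses; RLUs normalized to DMSO (negative) and no-cell (cytotoxicity) controls.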
Turning to `CN1N=C(C(N)=O)CCC1=O`, the call was inactive.

Consider `CCCCN(CCCC)CCCOC(=O)c1ccc(N)cc1`, for which the call was inactive.

With `O=c1[nH]c(=O)n([C@H]2C[C@H](O)[C@@H](CO)O2)cc1I`, the compound was classed as inactive.

With `COc1cc2c(Nc3ccc(Br)cc3F)ncnc2cc1OCC1CCN(C)CC1`, the result was inactive.

Consider `CCCCCCCCCCC[C@@H](C[C@@H]1OC(=O)[C@H]1CCCCCC)OC(=O)[C@H](CC(C)C)NC=O`, for which the compound was called inactive.

`CC[N+](C)(CC)CCOC(=O)C1c2ccccc2Oc2ccccc21`: the compound was called inactive.

Take `O=C(O)CSCC(=O)NC1CCSC1=O` (stereo not drawn): the call was inactive.

With `NC(=O)NS(=O)(=O)c1ccc(Cl)cc1`, the compound was classed as inactive.

`COc1cc2nc(Cl)nc(N)c2cc1OC`: the outcome was inactive.

With `COC(=O)CCCCC(CCSS/C(CCO)=C(\C)N(C=O)Cc1cnc(C)nc1N)SC(C)=O` (stereo not drawn), the result was inactive.

In the case of `O=C1O[C@H](CO)[C@@H](O)[C@H](O)[C@H]1O`, the compound was classed as inactive.

On to `CC(C)(Oc1ccc(C2CC2(Cl)Cl)cc1)C(=O)O` (stereo not drawn), for which the outcome was “inactive [at 92 µM]”.

With `CCCNC(C)C(=O)Nc1c(C)csc1C(=O)OC` (stereo not drawn), the outcome was inactive.

Take `Cn1c(=O)c2[nH]c(Br)nc2n(C)c1=O`: the result was inactive.

On to `CCN(CC)CC#CCOC(=O)C(O)(c1ccccc1)C1CCCCC1` (stereo not drawn), for which the call was inactive.

As to `CO[C@@]1(NC(=O)Cc2cccs2)C(=O)N2C(C(=O)O)=C(COC(N)=O)CS[C@@H]21`, the outcome was inactive.

As for `N[C@@H](COP(=O)(O)O)C(=O)O`, the outcome is “inactive [at 17.4 µM]”.

For the compound `O=C(O)c1c(O)c(-c2ccccc2)nc2ccccc12`, the compound was classed as inactive.
